The target of the first test is PGLYRP2. Nature of the test: pooled miR-30 sensor sort-seq; sequence = guide strand. As to conditions: shRNA.
For the sequence ATCTGCAGTGGTGACATCTGGA, the sensor-assay potency score (higher = more potent) is -0.549.

Sequence TAGCAATCCGAGTAGGATCCAG showed a sensor-assay potency score (higher = more potent) of -0.509.

The sequence TCGTACACGTAGCCGTCCGAGC registered a sensor-assay potency score (higher = more potent) of -1.66.

Regarding TTCTCGTACGTCATGTCGGGCC, the sensor-assay potency score (higher = more potent) is -0.387.

For the sequence TCTGGGTCTGGGAACCTCGGAG, the sensor-assay potency score (higher = more potent) is -0.74.

With TTTTGTAGCATCTGGAGTGTTG, the sensor-assay potency score (higher = more potent) is -0.0388.

In the case of TTGGACATCTGGACAGCCTTTT, the sensor-assay potency score (higher = more potent) was -0.831.

As to ATCTCTTAGAGACACTCCTGGC, the sensor-assay potency score (higher = more potent) is -0.911.

As for TTAACAGAGATGCCTTGGGGTC, the sensor-assay potency score (higher = more potent) is -1.41.

The sequence TTCTGCCGTCGGAAGTTGCTGC returned a sensor-assay potency score (higher = more potent) of -0.417.

A further test concerns the target PGR. The test is described as above. The conditions noted are these: shRNA.
TAACTTCAGACATCATTTCTGG returned a sensor-assay potency score (higher = more potent) of -0.00174.

Regarding TTCTTGGCTAACTTGAAGCTTG, the sensor-assay potency score (higher = more potent) is -0.748.

TTGATTAAGACTTGTCAGCAAA came in with a sensor-assay potency score (higher = more potent) of -0.954.

For the sequence TTGTGTTGTCATGTCCTGCATA, the sensor-assay potency score (higher = more potent) is -0.728.

For the sequence TTGAAGCTTGACAAACTCCTGT, the sensor-assay potency score (higher = more potent) turned out to be 0.608.

For the sequence TTGACTTCGTAGCCCTTCCAAA, the sensor-assay potency score (higher = more potent) is -1.29.

In turn, TAAGTTGATAGAAACGCTGTGA registered a sensor-assay potency score (higher = more potent) of 0.39.

Sequence TCAACTGTATGTCTTGACCTGG had a sensor-assay potency score (higher = more potent) of -0.016.

The sequence TAGTTGATTAAGACTTGTCAGC came in with a sensor-assay potency score (higher = more potent) of -0.703.

For TTCGTCTTCCAGCAGCTGCCGA, the sensor-assay potency score (higher = more potent) was -0.877.

For TGTAAGTTGATAGAAACGCTGT, the sensor-assay potency score (higher = more potent) turned out to be 0.269.

In the case of TTGTTTGACAAGATCATGCAAG, the sensor-assay potency score (higher = more potent) is -0.044.

Another test deals with PHACTR4. The test is described as above. As to conditions: shRNA.
TTAAACCTCAGAATCTTCCTGG returned a sensor-assay potency score (higher = more potent) of 0.724.

In turn, TTGACTGAGCTTTCTAGTGAGC showed a sensor-assay potency score (higher = more potent) of -0.776.

On to TTTCGCATAGATATTTTCCGTT, for which the sensor-assay potency score (higher = more potent) is -0.285.

The sequence TTTGATAACAATGTACCACTGT yielded a sensor-assay potency score (higher = more potent) of 0.882.

TTCATGAACCTCCATCTCGGAG registered a sensor-assay potency score (higher = more potent) of -1.12.

For the sequence TTGATAACAATGTACCACTGTT, the sensor-assay potency score (higher = more potent) is -0.00481.

The sequence TTCATCTTCTTCATCTCGGTAC registered a sensor-assay potency score (higher = more potent) of 0.467.

The sequence TTCCAGTTGAGCCTAGTCGTTT registered a sensor-assay potency score (higher = more potent) of -1.14.

Sequence TTCCTTTTTCTGATCTTCCTGC came in with a sensor-assay potency score (higher = more potent) of 0.429.

In turn, TCTTGAAGTACAATACACCAGG registered a sensor-assay potency score (higher = more potent) of -0.827.

As for TTCTTTAACATGGCATCGCTTG, the sensor-assay potency score (higher = more potent) is -0.642.

Turning to TTAGGTTGCAATATATTGCGTT, the sensor-assay potency score (higher = more potent) was 0.996.

The next test has as its target PHF15. Described as above. As to conditions: shRNA.
Take TAATATAGTCCGCATTTCCAGG: the sensor-assay potency score (higher = more potent) was -1.26.

Sequence TTGTCCACCTCGTCGGTCTTGG returned a sensor-assay potency score (higher = more potent) of -0.798.

TGTCGCATGACTGTCAGTGGTG yielded a sensor-assay potency score (higher = more potent) of -0.605.

TTGTCTGGAGTCGTCCGTGAAC returned a sensor-assay potency score (higher = more potent) of -1.11.

ATCTCGTCCAAGTCATAGCGGC yielded a sensor-assay potency score (higher = more potent) of -1.39.

These data come from the OligoGym collection.
Note: reference of the scale not given here.
